According to article PMC13083723 (Patterns, 2026):
Hit rate of the full screen: of about 5,400 compounds, about 190 (3.5%) showed an effect of 50% or more. Shown is part of a subset that was picked to be rich in strong results.

Test system: Vero-E6
Experiment: primary screen, phospholipidosis by LipidTOX staining; higher = more effect of the substance
Conditions: 10 µM
Method: To measure drug-induced PLD in Vero-E6 cells, we used the HCS LipidTOX Red Phospholipidosis Detection Reagent (Invitrogen, #H34351), which is non-toxic to cell growth and remains well retained after aldehyde fixation. In this setup, compounds (at 10 μM concentration) and controls (amiodarone: 10 μM concentration; DMSO: 0.1 v/v %) were added to clear-bottom, 384-well plates (PhenoPlate 384-well, black, optically clear flat bottom, tissue-culture treated, Revvity #6057302) using the Echo Liquid Handler (Labcyte).

| SMILES | result_ITMP |
| --- | --- |
| Nc1ccc(S(=O)(=O)[N-]c2cnc3ccccc3n2)cc1 | -3.26% |
| COc1ccc(CCNCc2ccc(OCc3ccc(Cl)nc3)c(OC)c2)cc1OC | 59.3% |
| Cc1ncc(-c2csc(NC(=N)N)n2)[nH]1 | -2.01% |
| CN(C)CCCN1c2ccccc2CCc2ccccc21 | 23.6% |
| CC(C)c1ccc2c(c1)CC[C@H]1[C@](C)(CN)CCC[C@]21C | 80.5% |
| CN1C2C[C@H](OC(=O)[C@H](CO)c3ccccc3)C[C@H]1[C@H]1OC21 (stereo partly drawn) | -1.02% |
| Cc1c(CN(C)C(=O)/C=C/C2=CNC3=NC(=O)CCC3=C2)oc2ccccc12 | -2.49% |
| Cc1ccc(C(=O)N(CCCN)[C@@H](c2oc3cc(Cl)ccc3c(=O)c2Cc2ccccc2)C(C)C)cc1 | 92.7% |
| Clc1ccc(C(OCCN2CCCCC2)c2ccccc2)cc1 (stereo not drawn) | 63.9% |
| Nc1nc2[nH]nnc2c(=O)[nH]1 | 1.34% |
| O=C(CCCN1CCC(O)(c2ccc(Br)cc2)CC1)c1ccc(F)cc1 | 14.8% |
| CC(C)CCC[C@@H](C)[C@H]1CC[C@H]2[C@@H]3CCC4=CC(=NO)CC[C@]4(C)[C@H]3CC[C@]12C | -0.61% |
| CC[C@]12C=CCN3CC[C@@]4(c5cc([C@@]6(C(=O)OC)C[C@H]7C[C@@H](C(C)(F)F)CN(Cc8c6[nH]c6ccccc86)C7)c(OC)cc5N(C)[C@H]4[C@@](O)(C(=O)OC)[C@@H]1OC(C)=O)[C@@H]32 | 49.7% |
| CO/N=C(\C(=O)N[C@@H]1C(=O)N2C(C(=O)[O-])=C(COC(N)=O)CS[C@H]12)c1ccco1 | -1.04% |
| COc1ccc2c3c([nH]c2c1)[C@H](CC(C)C)N1C(=O)[C@H](CCC(=O)OC(C)(C)C)NC(=O)[C@@H]1C3 | -1.42% |
| C=C[C@]1(C)C[C@@H](OC(=O)CS[C@@H]2C[C@H]3CC[C@@H](C2)N3C)[C@]2(C)[C@H](C)CC[C@]3(CCC(=O)[C@H]32)[C@@H](C)[C@@H]1O | 12.9% |
| CCN[C@@H](C)Cc1cccc(C(F)(F)F)c1 | 3.76% |
| O=C(O)c1ccccc1NC(=O)N1CCC(c2ccccc2C(F)(F)F)CC1 | -0.92% |
| COc1ccc(CCN(C)CCCN2CCc3cc(OC)c(OC)cc3CC2=O)cc1OC | -1.11% |
| C[C@@H]1CN(CCCn2c3ccccc3c3ccccc32)C[C@H](C)N1 | 99.9% |
| CCOC(=O)C1CSC(Cc2ccc(OCc3ccc([N+](=O)[O-])cc3)cc2)N1 (stereo not drawn) | -2.45% |
| Cc1ccc(C)c(Oc2ccncc2C(=O)N2CCN(C3CC3)c3ccccc32)c1 | -4.61% |
| Cc1cc(Nc2ncnc3ccc(-c4ccc(CNCCS(C)(=O)=O)o4)cc23)ccc1Oc1ccn2ncnc2c1 | 48.5% |
| CN1CCC(=C2c3ccccc3Sc3ccccc32)CC1 | 44.9% |
| C=CC(=O)Nc1cccc(Oc2nc(Nc3ccc(N4CCN(C)CC4)cc3)ncc2Cl)c1 | 70.5% |
| C[C@@H](O)[C@H]1C(=O)N2C(C(=O)[O-])=C(S[C@@H]3CN[C@H](C(=O)Nc4cccc(C(=O)O)c4)C3)[C@H](C)[C@H]12 | -0.24% |
| O=C(O)[C@H]1CC[C@H](c2cc3cccnc3c(-c3cccc(F)c3)n2)CC1 | -0.01% |

| SMILES | result_ITMP |
| --- | --- |
| CN1CCN(c2cc(-c3ccccc3)nc(N)n2)CC1 | 5.46% |
| CCCCN(CCCC)CC(O)c1cc(Cl)cc2c1-c1ccc(Cl)cc1/C2=C/c1ccc(Cl)cc1 (stereo not drawn) | -0.63% |
| NC1C[C@H]1c1ccccc1 (stereo partly drawn) | -1.26% |
| COc1cc(C)c2c(Oc3cccc(C(F)(F)F)c3)c(OC)cc(NC(C)CCCN)c2n1 (stereo not drawn) | 51.6% |
| O=C([O-])Cc1ccccc1Nc1c(Cl)cccc1Cl | -2.2% |
| CCCC(CCC)C(=O)NCC(N)=O | -5.65% |
| COc1ccc2cc1Oc1ccc(cc1)C[C@H]1c3c(cc4c(c3Oc3cc5c(cc3OC)CCN(C)[C@@H]5C2)OCO4)CCN1C | 57% |
| CN1CCC2=C(C1)c1ccccc1Cc1ccccc12 | 52.7% |
| C[N+](C)(C)CC(=O)[O-] | -1.21% |
| CC[C@]1(O)C[C@@H]2C[N@@](CCc3c([nH]c4ccccc34)[C@@](C(=O)OC)(c3cc4c(cc3OC)N(C)[C@H]3[C@@](O)(C(=O)OC)[C@H](OC(C)=O)[C@]5(CC)C=CCN6CC[C@]43[C@@H]65)C2)C1 | 8.57% |
| COc1ccc2c(c1)CN(C)CC2c1ccc(Cl)c(Cl)c1 (stereo not drawn) | 12.7% |
| CO/N=C(\C(=O)N[C@@H]1C(=O)N2C(C(=O)[O-])=CCS[C@H]12)c1csc(N)n1 | -1.89% |
| CCOc1ccc(-c2ccc(Cn3c(CC(C)(C)C(=O)[O-])c(SC(C)(C)C)c4cc(OCc5ccc(C)cn5)ccc43)cc2)cn1 | 0.09% |
| CN[C@H](CC(C)C)C(=O)NC1C(=O)N[C@@H](CC(N)=O)C(=O)N[C@H]2C(=O)NC3C(=O)N[C@H](C(=O)N[C@@H](C(=O)O)c4cc(O)cc(O)c4-c4cc3ccc4O)[C@H](O)c3ccc(c(Cl)c3)Oc3cc2cc(c3O[C@@H]2OC(CO)[C@@H](O)[C@H](O)[C@H]2O[C@H]2C[C@](C)(N)[C@H](O)[C@H](C)O2)Oc2ccc(cc2Cl)[C@H]1O (stereo partly drawn) | -7.09% |
| O=S(=O)([O-])c1cc(I)c(O)c2ncccc12 | -9.09% |
| C[N+]1(C)[C@@H]2C[C@@H](OC(=O)C(O)(c3cccs3)c3cccs3)C[C@H]1[C@@H]1O[C@@H]12 | -2.59% |
| Cc1cnc(Nc2ccc(N3CCN(C)CC3)cc2)nc1Nc1cccc(S(=O)(=O)NC(C)(C)C)c1 | 21.8% |
| c1ccc(Cn2c(-c3ccc(OC[C@H](C4CCNCC4)n4c(-c5ccccc5)nc5ccccc54)cc3)nc3ccccc32)cc1 | 13.3% |
| Cc1cc(/C=C2\SC(=O)N(c3ccccc3)C2=O)c(C)n1-c1cccnc1 | -6.01% |
| O=C(CCn1cnc2c(O)ncnc21)Nc1ccc(C(=O)O)cc1 | -5.54% |
| CSc1ccc2c(c1)N(CCC1CCCCN1C)c1ccccc1S2 (stereo not drawn) | 68.1% |
| C=CCN(C)CCCCCCOc1ccc(C(=O)c2ccc(Br)cc2)c(F)c1 | 92.9% |
| Cc1ccc(C(=O)Nc2ccc(CN3CCN(C)CC3)c(C(F)(F)F)c2)cc1C#Cc1cnc2cccnn12 | 11.4% |
| O=C(CCCN1CCC2(CC1)C(=O)NCN2c1ccccc1)c1ccc(F)cc1 | 20.3% |
| COc1cc(N)c(Cl)cc1C(=O)OCCN1CCCCC1 | -1.25% |
| C[C@H]1CC2C([C@@H](O)C[C@@]3(C)C2CC[C@]3(O)C(=O)COC(=O)CCC(=O)[O-])[C@@]2(C)C=CC(=O)C=C12 (stereo partly drawn) | -6.49% |
| CC(C)(COP(=O)([O-])OP(=O)([O-])OC[C@H]1O[C@@H](n2cnc3c(N)ncnc32)[C@H](O)[C@@H]1OP(=O)([O-])O)[C@@H](O)C(=O)NCCC(=O)NCCS | -4.31% |
